Laboratory results: the supplement of paper PMC10849652
Targets with a hit are over-represented here; the source holds about 7,900 in all. About 0.6% of all pairs of compound and target were hits.

Experiments:
Assay in all cases: log2 fold change, soluble protein after heating vs DMSO (PISA); higher = thermal stabilisation; K562 cells, 10 uM, 30 min; active = over 0.2 and 3.5 SD of the protein, either way, in both replicates (recomputed)
[1] = compound: COC1=CC=C(C=C1)CN2C=CC3=C2C=C(C=C3)C(=O)NO
Method in brief: (§1)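 Soluble protein was defined as the supernatant after 21,000xg for 90 min. It came from K562 cells at 2×10^6 cells/mL given 10 μM compound for 30 min, heated in aliquots for 3 min across 48°C-58°C, pooled, and extracted in PBS with 0.5% NP-40 at 4°C, and was quantified by TMTpro 16plex LC-MS/MS with equalised channel sums. Thermal stability against control samples, from duplicates, is reported as log2 fold change.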

filanesib = compound: CON(C)C(=O)N1N=C(c2cc(F)ccc2F)S[C@@]1(CCCN)c1ccccc1 [filanesib]
Method in brief: as §1

zotarolimus = compound: CO[C@H]1C[C@@H]2CC[C@@H](C)[C@@](O)(O2)C(=O)C(=O)N2CCCC[C@H]2C(=O)O[C@H]([C@H](C)C[C@@H]2CC[C@H](n3cnnn3)[C@H](OC)C2)CC(=O)[C@H](C)/C=C(\C)[C@@H](O)[C@@H](OC)C(=O)[C@H](C)C[C@H](C)/C=C/C=C/C=C/1C [zotarolimus]
Method in brief: as §1

idasanutlin = compound: COc1cc(C(=O)O)ccc1NC(=O)[C@@H]1N[C@@H](CC(C)(C)C)[C@](C#N)(c2ccc(Cl)cc2F)[C@H]1c1cccc(Cl)c1F [idasanutlin]
Method in brief: as §1

alisertib = compound: COc1cc(Nc2ncc3c(n2)-c2ccc(Cl)cc2C(c2c(F)cccc2OC)=NC3)ccc1C(=O)O [alisertib]
Method in brief: as §1

[2] = compound: COc1cc2nc(-c3cc(F)ccc3O)nc(N[C@@H]3CNC[C@H]3C(C)(C)O)c2cc1OC
Method in brief: as §1

gefitinib = compound: COc1cc2ncnc(Nc3ccc(F)c(Cl)c3)c2cc1OCCCN1CCOCC1 [gefitinib]
Method in brief: as §1

[3] = compound: COc1cccc2cc(-c3nc([C@H]4CC[C@H](C(=O)O)CC4)n4ncnc(N)c34)[nH]c12
Method in brief: as §1

lapatinib = compound: CS(=O)(=O)CCNCc1ccc(-c2ccc3ncnc(Nc4ccc(OCc5cccc(F)c5)c(Cl)c4)c3c2)o1 [lapatinib]
Method in brief: as §1

pictilisib = compound: CS(=O)(=O)N1CCN(Cc2cc3nc(-c4cccc5[nH]ncc45)nc(N4CCOCC4)c3s2)CC1 [pictilisib]
Method in brief: as §1

[4] = compound: CS(=O)(=O)c1ccc(-c2cnc(N)c(C(=O)Nc3ccccc3)n2)cc1
Method in brief: as §1

crizotinib = compound: C[C@@H](Oc1cc(-c2cnn(C3CCNCC3)c2)cnc1N)c1c(Cl)ccc(F)c1Cl [crizotinib]
Method in brief: as §1

[5] = compound: C[C@@H]1COCCN1C2=NC(=NC(=C2)C3(CC3)S(=O)(=O)C)C4=C5C=CNC5=CC=C4
Method in brief: as §1

[6] = compound: C[C@H](C1=CC=C(C=C1)C(=O)NC2=C3C=CNC3=NC=C2)N
Method in brief: as §1

duvelisib = compound: C[C@H](Nc1ncnc2nc[nH]c12)c1cc2cccc(Cl)c2c(=O)n1-c1ccccc1 [duvelisib]
Method in brief: as §1

gandotinib = compound: Cc1cc(Nc2cc(CN3CCOCC3)c3nc(C)c(Cc4ccc(Cl)cc4F)n3n2)n[nH]1 [gandotinib]
Method in brief: as §1

tozasertib = compound: Cc1cc(Nc2cc(N3CCN(C)CC3)nc(Sc3ccc(NC(=O)C4CC4)cc3)n2)n[nH]1 [tozasertib]
Method in brief: as §1

[7] = compound: Cc1cc(SCc2sc(-c3ccc(C(F)(F)F)cc3)nc2C)ccc1OCC(=O)O
Method in brief: as §1

doramapimod = compound: Cc1ccc(-n2nc(C(C)(C)C)cc2NC(=O)Nc2ccc(OCCN3CCOCC3)c3ccccc23)cc1 [doramapimod]
Method in brief: as §1

ispinesib = compound: Cc1ccc(C(=O)N(CCCN)[C@@H](c2nc3cc(Cl)ccc3c(=O)n2Cc2ccccc2)C(C)C)cc1 [ispinesib]
Method in brief: as §1

Measured: log2 fold change

CRLF3 (UniProt Q8IUI8)
Sequence of UniProt Q8IUI8 (Q8IUI8 whole entry, looked up): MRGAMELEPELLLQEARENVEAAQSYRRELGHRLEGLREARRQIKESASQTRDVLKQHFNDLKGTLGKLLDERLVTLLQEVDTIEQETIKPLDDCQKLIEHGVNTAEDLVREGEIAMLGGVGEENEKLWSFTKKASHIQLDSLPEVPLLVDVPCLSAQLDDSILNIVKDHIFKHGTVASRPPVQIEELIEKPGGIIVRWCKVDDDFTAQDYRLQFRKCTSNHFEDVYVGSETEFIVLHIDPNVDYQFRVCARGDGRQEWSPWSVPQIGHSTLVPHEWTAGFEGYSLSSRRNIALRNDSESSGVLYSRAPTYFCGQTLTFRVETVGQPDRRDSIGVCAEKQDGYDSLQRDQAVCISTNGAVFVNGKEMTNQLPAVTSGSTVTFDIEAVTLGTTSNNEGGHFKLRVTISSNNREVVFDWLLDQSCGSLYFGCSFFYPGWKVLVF
inactive: [1] -0.006 | filanesib -0.049 | zotarolimus 0.016 | idasanutlin 0.039 | alisertib 0.005 | [2] -0.05 | gefitinib 0.018 | [3] 0.014 | lapatinib 0.035 | pictilisib 0.051 | [4] 0.053 | crizotinib -0.015 | [5] 0.048 | [6] 0.017 | duvelisib 0.076 | gandotinib 0.016 | tozasertib 0.021 | [7] 0.019 | doramapimod 0.138 | ispinesib -0.059

CSE1L (UniProt P55060)
Sequence of UniProt P55060 (P55060 whole entry, looked up): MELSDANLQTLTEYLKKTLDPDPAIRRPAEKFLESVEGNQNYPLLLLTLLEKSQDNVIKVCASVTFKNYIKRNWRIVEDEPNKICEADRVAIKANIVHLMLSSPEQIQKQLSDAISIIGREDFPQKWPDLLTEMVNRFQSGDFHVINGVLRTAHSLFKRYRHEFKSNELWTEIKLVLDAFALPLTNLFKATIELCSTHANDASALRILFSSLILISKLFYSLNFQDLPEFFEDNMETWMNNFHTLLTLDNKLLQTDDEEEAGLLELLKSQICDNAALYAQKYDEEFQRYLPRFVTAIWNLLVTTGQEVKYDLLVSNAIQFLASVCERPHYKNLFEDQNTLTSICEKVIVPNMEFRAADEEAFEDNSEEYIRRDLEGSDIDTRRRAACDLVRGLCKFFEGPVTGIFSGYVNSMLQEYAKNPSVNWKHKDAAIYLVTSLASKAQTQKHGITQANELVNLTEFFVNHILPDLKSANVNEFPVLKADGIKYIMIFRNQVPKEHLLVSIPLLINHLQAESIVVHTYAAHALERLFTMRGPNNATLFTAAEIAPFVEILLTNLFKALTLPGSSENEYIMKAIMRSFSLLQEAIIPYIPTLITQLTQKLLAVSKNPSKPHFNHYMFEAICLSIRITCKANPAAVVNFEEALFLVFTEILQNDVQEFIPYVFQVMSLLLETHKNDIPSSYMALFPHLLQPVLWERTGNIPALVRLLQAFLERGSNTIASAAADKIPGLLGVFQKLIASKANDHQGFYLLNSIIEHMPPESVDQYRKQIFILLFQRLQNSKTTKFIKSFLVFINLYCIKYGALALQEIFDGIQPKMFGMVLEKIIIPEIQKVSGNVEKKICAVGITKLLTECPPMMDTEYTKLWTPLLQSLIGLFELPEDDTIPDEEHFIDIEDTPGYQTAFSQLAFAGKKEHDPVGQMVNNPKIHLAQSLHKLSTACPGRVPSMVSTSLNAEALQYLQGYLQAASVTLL
inactive: [1] 0.024 | filanesib -0.1 | zotarolimus 0.027 | idasanutlin -0.135 | alisertib -0.059 | [2] 0.005 | gefitinib -0.018 | [3] -0.019 | lapatinib -0.036 | pictilisib -0.015 | [4] 0.008 | crizotinib -0.063 | [5] 0.083 | [6] -0.067 | duvelisib 0.01 | gandotinib -0.174 | tozasertib 0.066 | [7] 0.024 | doramapimod -0.027 | ispinesib -0.003

CRKL (UniProt P46109)
active: crizotinib -1.34
inactive: [1] 0.006 | filanesib 0.002 | zotarolimus 0.007 | idasanutlin 0.022 | alisertib -0.036 | [2] 0.021 | gefitinib 0 | [3] 0.102 | lapatinib -0.012 | pictilisib 0.057 | [4] 0.037 | [5] 0.008 | [6] -0.045 | duvelisib 0.075 | gandotinib -0.027 | tozasertib -0.357 | [7] 0.012 | doramapimod -0.024 | ispinesib 0.046

CPSF6 isoform 2 (UniProt Q16630)
active: [6] -0.292
inactive: [1] -0.03 | filanesib 0.036 | zotarolimus 0.016 | idasanutlin 0.034 | alisertib -0.046 | [2] 0.063 | gefitinib 0.023 | [3] 0.025 | lapatinib -0.016 | pictilisib 0.055 | [4] -0.014 | crizotinib -0.025 | [5] 0.075 | duvelisib -0.004 | gandotinib -0.034 | tozasertib -0.03 | [7] -0.012 | doramapimod 0.004 | ispinesib 0.11

CHD3 isoform 3 (UniProt Q12873)
Sequence of UniProt Q12873 (Q12873 whole entry, looked up): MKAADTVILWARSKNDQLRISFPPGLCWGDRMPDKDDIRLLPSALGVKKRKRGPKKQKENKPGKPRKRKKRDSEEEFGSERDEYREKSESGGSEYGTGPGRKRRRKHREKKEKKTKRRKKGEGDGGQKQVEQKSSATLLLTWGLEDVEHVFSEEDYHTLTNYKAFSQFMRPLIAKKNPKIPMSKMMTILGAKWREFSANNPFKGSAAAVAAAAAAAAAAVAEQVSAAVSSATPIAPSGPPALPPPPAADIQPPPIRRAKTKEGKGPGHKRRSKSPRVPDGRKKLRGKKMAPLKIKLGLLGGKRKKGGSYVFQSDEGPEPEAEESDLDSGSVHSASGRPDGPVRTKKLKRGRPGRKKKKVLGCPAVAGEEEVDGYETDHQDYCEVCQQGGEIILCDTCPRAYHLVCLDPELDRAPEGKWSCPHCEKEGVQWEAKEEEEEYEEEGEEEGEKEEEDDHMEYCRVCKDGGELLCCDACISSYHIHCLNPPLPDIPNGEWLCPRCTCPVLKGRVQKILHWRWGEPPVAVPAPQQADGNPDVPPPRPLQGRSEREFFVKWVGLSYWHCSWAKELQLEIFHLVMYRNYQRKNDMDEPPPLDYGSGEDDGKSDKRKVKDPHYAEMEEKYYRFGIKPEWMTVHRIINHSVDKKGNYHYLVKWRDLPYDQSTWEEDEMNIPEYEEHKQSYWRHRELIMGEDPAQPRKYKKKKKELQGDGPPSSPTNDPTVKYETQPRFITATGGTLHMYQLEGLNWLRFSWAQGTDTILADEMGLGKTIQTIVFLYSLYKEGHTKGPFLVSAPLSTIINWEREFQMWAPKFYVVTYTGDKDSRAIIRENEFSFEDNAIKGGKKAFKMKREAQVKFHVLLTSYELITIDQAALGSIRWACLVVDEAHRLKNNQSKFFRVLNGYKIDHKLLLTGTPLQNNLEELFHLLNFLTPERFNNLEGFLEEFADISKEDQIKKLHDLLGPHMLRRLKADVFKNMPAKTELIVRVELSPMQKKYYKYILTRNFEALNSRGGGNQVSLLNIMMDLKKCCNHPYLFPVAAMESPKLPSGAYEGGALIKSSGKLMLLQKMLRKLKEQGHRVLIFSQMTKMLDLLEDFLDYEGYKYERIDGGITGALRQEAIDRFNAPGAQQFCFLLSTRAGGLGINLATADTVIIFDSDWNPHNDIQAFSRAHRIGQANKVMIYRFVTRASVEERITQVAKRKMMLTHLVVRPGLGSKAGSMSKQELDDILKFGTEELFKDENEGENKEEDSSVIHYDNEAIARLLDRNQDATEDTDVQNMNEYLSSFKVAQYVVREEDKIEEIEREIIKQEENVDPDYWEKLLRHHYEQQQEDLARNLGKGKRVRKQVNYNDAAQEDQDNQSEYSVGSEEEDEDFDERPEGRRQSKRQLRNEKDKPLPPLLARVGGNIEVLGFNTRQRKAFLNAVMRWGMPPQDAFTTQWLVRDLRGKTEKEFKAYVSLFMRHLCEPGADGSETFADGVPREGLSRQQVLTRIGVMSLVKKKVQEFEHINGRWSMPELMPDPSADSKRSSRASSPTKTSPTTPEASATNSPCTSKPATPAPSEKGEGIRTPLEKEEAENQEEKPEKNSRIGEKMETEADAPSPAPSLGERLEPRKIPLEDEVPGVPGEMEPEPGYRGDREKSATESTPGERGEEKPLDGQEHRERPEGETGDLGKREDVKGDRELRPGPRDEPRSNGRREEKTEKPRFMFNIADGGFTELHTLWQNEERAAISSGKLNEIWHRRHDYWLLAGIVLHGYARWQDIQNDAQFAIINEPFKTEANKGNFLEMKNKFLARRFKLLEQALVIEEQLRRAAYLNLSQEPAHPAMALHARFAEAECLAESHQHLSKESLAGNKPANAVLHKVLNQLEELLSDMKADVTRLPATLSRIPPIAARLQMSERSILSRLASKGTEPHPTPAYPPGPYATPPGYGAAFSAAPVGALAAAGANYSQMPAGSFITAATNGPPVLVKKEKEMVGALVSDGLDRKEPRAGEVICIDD
inactive: [1] -0.137 | filanesib 0.082 | zotarolimus 0.174 | idasanutlin 0.097 | alisertib -0.001 | [2] -0.207 | gefitinib 0 | [3] -0.051 | lapatinib -0.016 | pictilisib -0.024 | [4] -0.036 | crizotinib -0.128 | [5] 0.068 | [6] 0.079 | duvelisib 0.01 | gandotinib 0.237 | tozasertib 0.23 | [7] 0.14 | doramapimod 0.026 | ispinesib -0.193

CHCHD4 isoform 2 (UniProt Q8N4Q1)
inactive: [1] 0 | filanesib -0.059 | zotarolimus 0.032 | idasanutlin -0.043 | alisertib -0.099 | [2] -0.285 | gefitinib 0.011 | [3] 0.102 | lapatinib 0.341 | pictilisib -0.016 | [4] -0.041 | crizotinib 0.017 | [5] 0.156 | [6] -0.272 | duvelisib -0.217 | gandotinib -0.079 | tozasertib 0.182 | [7] 0.022 | doramapimod 0.069 | ispinesib -0.074

COX20 isoform 2 (UniProt Q5RI15)
inactive: [1] -0.029 | filanesib -0.011 | zotarolimus -0.029 | idasanutlin -0.039 | alisertib -0.025 | [2] 0.06 | gefitinib -0.01 | [3] 0.012 | lapatinib -0.014 | pictilisib -0.081 | [4] -0.043 | crizotinib 0.063 | [5] -0.098 | [6] 0.01 | duvelisib -0.017 | gandotinib -0.385 | tozasertib 0.022 | [7] -0.001 | doramapimod -0.001 | ispinesib -0.017

CDKN2AIP (UniProt Q9NXV6)
inactive: [1] 0.059 | filanesib 0.024 | zotarolimus -0.029 | idasanutlin -0.033 | alisertib -0.091 | [2] -0.007 | gefitinib 0.038 | [3] 0.054 | lapatinib 0.042 | pictilisib -0.025 | [4] -0.053 | crizotinib 0.01 | [5] -0.132 | [6] -0.004 | duvelisib 0.031 | gandotinib -0.012 | tozasertib -0.024 | [7] 0.021 | doramapimod -0.019 | ispinesib 0.048

COPS8 (UniProt Q99627)
inactive: [1] 0.006 | filanesib 0.023 | zotarolimus 0.045 | idasanutlin -0.017 | alisertib 0.042 | [2] -0.078 | gefitinib -0.028 | [3] 0.117 | lapatinib -0.01 | pictilisib -0.014 | [4] -0.017 | crizotinib 0.07 | [5] 0.13 | [6] -0.148 | duvelisib 0.096 | gandotinib 0.048 | tozasertib 0.028 | [7] 0.054 | doramapimod 0.107 | ispinesib 0.05

CSNK2B (UniProt P67870)
inactive: [1] 0.113 | filanesib -0.006 | zotarolimus -0.002 | idasanutlin -0.026 | alisertib -0.013 | [2] -0.196 | gefitinib -0.013 | [3] 0.028 | lapatinib 0.04 | pictilisib 0.079 | [4] 0.05 | crizotinib -0.037 | [5] 0.049 | [6] -0.128 | duvelisib 0.075 | gandotinib -0.027 | tozasertib 0.006 | [7] -0.005 | doramapimod -0.002 | ispinesib 0.016

CD63 (UniProt P08962)
inactive: [1] -0.053 | zotarolimus -0.01 | idasanutlin -0.051 | alisertib -0.069 | [2] -0.031 | gefitinib -0.076 | [3] 0.096 | lapatinib -0.002 | pictilisib 0.032 | [4] 0.039 | crizotinib -0.076 | [5] 0.009 | [6] -0.013 | duvelisib 0.014 | gandotinib -0.023 | tozasertib -0.007 | [7] -0.022 | doramapimod 0.033 | ispinesib -0.092
active: filanesib -0.336

CASTOR2 (UniProt A6NHX0)
Sequence of UniProt A6NHX0 (A6NHX0 whole entry, looked up): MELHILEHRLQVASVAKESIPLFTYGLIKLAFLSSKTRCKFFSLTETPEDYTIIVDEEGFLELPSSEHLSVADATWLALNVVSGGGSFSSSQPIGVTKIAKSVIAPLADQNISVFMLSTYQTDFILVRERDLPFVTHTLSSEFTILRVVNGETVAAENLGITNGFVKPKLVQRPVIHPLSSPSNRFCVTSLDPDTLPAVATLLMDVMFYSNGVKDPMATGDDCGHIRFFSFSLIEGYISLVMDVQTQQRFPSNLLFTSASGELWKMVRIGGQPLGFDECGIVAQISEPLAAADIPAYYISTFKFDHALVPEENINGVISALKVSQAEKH
inactive: [1] 0.04 | filanesib -0.042 | zotarolimus -0.038 | idasanutlin 0.027 | alisertib -0.08 | [2] 0.194 | gefitinib -0.053 | [3] 0.063 | lapatinib -0.108 | pictilisib -0.042 | [4] -0.053 | crizotinib 0.045 | [5] 0.088 | [6] -0.022 | duvelisib 0.075 | gandotinib -0.018 | tozasertib -0.113 | [7] 0.008 | doramapimod 0.037 | ispinesib 0.018

C16orf58 (UniProt Q96GQ5)
Sequence of UniProt Q96GQ5 (Q96GQ5 whole entry, looked up): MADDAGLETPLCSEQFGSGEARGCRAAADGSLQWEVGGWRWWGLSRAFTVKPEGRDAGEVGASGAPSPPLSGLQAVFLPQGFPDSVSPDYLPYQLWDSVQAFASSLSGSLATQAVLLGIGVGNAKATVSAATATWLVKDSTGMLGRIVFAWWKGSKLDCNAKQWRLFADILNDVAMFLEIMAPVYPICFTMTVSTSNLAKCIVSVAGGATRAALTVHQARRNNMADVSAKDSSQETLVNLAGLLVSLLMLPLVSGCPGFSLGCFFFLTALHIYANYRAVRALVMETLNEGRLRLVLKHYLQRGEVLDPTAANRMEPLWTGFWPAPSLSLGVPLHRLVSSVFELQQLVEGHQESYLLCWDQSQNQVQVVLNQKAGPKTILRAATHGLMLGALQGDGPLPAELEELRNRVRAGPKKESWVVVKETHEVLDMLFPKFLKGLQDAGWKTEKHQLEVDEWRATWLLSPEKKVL
inactive: [1] -0.059 | filanesib -0.148 | zotarolimus -0.043 | idasanutlin -0.053 | alisertib -0.009 | [2] -0.009 | gefitinib 0.044 | [3] 0.037 | lapatinib 0.004 | pictilisib 0.015 | [4] 0.011 | crizotinib -0.057 | [5] 0.126 | [6] 0 | duvelisib 0.044 | gandotinib -0.08 | tozasertib -0.028 | [7] -0.035 | doramapimod 0.006
active: ispinesib -0.309

C4orf33 (UniProt Q8N1A6)
inactive: [1] -0.055 | filanesib 0.072 | zotarolimus -0.009 | idasanutlin -0.054 | alisertib -0.17 | [2] -0.026 | gefitinib 0.029 | [3] 0.061 | lapatinib 0 | pictilisib 0.049 | [4] 0.025 | crizotinib -0.098 | [5] 0.001 | [6] -0.209 | duvelisib 0.033 | gandotinib 0.019 | tozasertib -0.093 | [7] 0.005 | doramapimod -0.003 | ispinesib -0.038

CPSF7 isoform 3 (UniProt Q8N684)
Sequence of UniProt Q8N684 (Q8N684 whole entry, looked up): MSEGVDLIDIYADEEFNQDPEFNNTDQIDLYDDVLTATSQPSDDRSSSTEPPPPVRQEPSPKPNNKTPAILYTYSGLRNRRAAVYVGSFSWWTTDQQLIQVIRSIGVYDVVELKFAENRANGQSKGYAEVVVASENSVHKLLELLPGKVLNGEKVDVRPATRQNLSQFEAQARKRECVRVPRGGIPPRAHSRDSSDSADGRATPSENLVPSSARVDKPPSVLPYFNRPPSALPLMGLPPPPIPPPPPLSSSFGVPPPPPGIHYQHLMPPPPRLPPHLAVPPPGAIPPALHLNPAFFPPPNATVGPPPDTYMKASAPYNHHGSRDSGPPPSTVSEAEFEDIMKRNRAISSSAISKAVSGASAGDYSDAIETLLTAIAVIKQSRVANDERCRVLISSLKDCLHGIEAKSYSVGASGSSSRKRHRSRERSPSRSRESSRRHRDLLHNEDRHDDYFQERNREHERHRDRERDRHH
inactive: [1] 0.018 | filanesib 0.018 | zotarolimus 0.033 | idasanutlin -0.003 | alisertib -0.074 | [2] 0.065 | gefitinib 0.029 | [3] -0.016 | lapatinib 0.013 | pictilisib 0.12 | [4] -0.016 | crizotinib 0.013 | [5] 0.026 | [6] -0.05 | duvelisib 0.017 | gandotinib -0.004 | tozasertib -0.012 | [7] 0.018 | doramapimod -0.014 | ispinesib 0.09

CERS2 (UniProt Q96G23)
Sequence of UniProt Q96G23 (Q96G23 whole entry, looked up): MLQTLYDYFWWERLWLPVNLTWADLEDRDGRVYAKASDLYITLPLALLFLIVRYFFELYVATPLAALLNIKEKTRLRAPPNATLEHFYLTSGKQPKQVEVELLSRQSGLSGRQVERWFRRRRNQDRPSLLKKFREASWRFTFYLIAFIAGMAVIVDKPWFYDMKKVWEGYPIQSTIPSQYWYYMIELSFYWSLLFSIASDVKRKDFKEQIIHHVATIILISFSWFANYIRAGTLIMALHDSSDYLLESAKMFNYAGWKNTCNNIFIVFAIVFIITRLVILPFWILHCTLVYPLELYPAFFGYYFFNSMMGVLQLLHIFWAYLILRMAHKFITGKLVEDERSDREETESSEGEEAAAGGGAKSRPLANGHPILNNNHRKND
active: pictilisib -0.262 | crizotinib -0.294 | ispinesib -0.466
inactive: [1] -0.045 | filanesib -0.117 | zotarolimus -0.062 | idasanutlin -0.047 | alisertib -0.129 | [2] -0.107 | gefitinib -0.095 | [3] -0.005 | lapatinib -0.03 | [4] -0.027 | [5] -0.054 | [6] -0.034 | duvelisib 0.036 | gandotinib -0.203 | tozasertib -0.049 | [7] -0.032 | doramapimod -0.04
